Results: the supplement of paper PMC10338343
± gives the standard deviation.

These sequences were tested on MILI (PIWIL2) piRISC loaded with L1MC piRNA (26 nt) (assay: pre-steady-state target cleavage rate (min^-1); guide: L1MC piRNA 5'p-UAACUAAAUACUAUGCAAGCUGUAGG; MIWI and MILI are mouse PIWI proteins and EfPiwi is from a freshwater sponge; tags in brackets are library labels; higher = faster piRNA-guided slicing of the target). Settings: auxiliary factor: 500 nM mouse GTSF1.
In short: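 Cleave-'n-Seq: a transcribed, DNA-blocked target RNA library (0.1 nM) was mixed with 1 nM active affinity-purified piRISC carrying one synthetic guide, with or without 500 nM GTSF1 partner protein, in HEPES–potassium acetate buffer at 33 °C for 0–8 or 0–960 min. Uncleaved targets were sequenced and normalised to depth and to weakly complementary targets. Three trials were pooled, and k3 was capped at 0.0001 min^-1. The pre-steady-state cleavage rate came from a burst-and-steady-state fit.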
With UCCUGCUACAGCUUGCAUAGCAUUUAGUUA the “pre-steady-state target cleavage rate” value was 0.141 ± 0.022. In the case of UCCUGGAUGUCCUUGCAUAGUAUUUACAUA, the “pre-steady-state target cleavage rate” value is reported as 0.039 ± 0.013. In the case of UCCUGGAUCAGCAAGCAUAGUAUUUACAAA, the “pre-steady-state target cleavage rate” value is reported as 0.108 ± 0.023. For UCCUGGAUCAGCUUGCAUAGUUAAUAGUAA, the “pre-steady-state target cleavage rate” value was 0.0192 ± 0.0068. In the case of UCCUGGUACAGCUUGCAUAGUAAAUUCAAA, the “pre-steady-state target cleavage rate” value is reported as 0.0147 ± 0.0074. UCCUGGAACAGCUUGCAUAGAUUUUACAAA was tested, and the “pre-steady-state target cleavage rate” value was 0.00713 ± 0.0045. For UCCUGCAUGAGCUUGCAUAGUAUUUAGAAA, the “pre-steady-state target cleavage rate” value was 0.157 ± 0.028. For UCCUGCUACAGCUUGCAUAGUAAAAAGAAA, the “pre-steady-state target cleavage rate” value was 0.0111 ± 0.0048. With UCCUGGAACAGCUUGCAUAGAAUUAAGUUA the “pre-steady-state target cleavage rate” value was 0.051 ± 0.014. With UCCUGGAACAGCUUGCAUAGUAUAAUGAAA the “pre-steady-state target cleavage rate” value was 0.0341 ± 0.013. For UCCUGGAUCAGCAUGCAUAGUAUUUUCAAA, the “pre-steady-state target cleavage rate” value was 0.0716 ± 0.018. UCCUCCUACAGCUUGCAUAGAUAUUAGUUA was tested, and the “pre-steady-state target cleavage rate” value was 0.0125 ± 0.0045. For UCCUGGAUGUCGAACGUUAGUUUUUAGAUA, the “pre-steady-state target cleavage rate” value was less than 0.0001. For UCCUGGAUCACGAUGCAUAGUAUUUAGAAA, the “pre-steady-state target cleavage rate” value was 0.111 ± 0.017. With UCCUGGAUCAGCAAGCAUAGUAUUUAGAAA the “pre-steady-state target cleavage rate” value was 0.101 ± 0.013. In the case of UCCUGGAACAGCUUGCAAUCUAUUUAGUUA, the “pre-steady-state target cleavage rate” value is reported as 0.0258 ± 0.0054. For UCCUGGAACAGCUUGCAUAGAAUUUACAAA, the “pre-steady-state target cleavage rate” value was 0.0177 ± 0.0082. In the case of UCCUGGAUCAGCUUCCAUAGAAUUUAGUUA, the “pre-steady-state target cleavage rate” value is reported as 0.0103 ± 0.0054. For UCCUGCUACAGCUACCAUAGUAUUUAGUAA, the “pre-steady-state target cleavage rate” value was 0.158 ± 0.029. For UCCUGGAUGUCCUUGCAUAGUAUUUACAAA, the “pre-steady-state target cleavage rate” value was 0.0869 ± 0.025. With UCCUCCUACAGCUUGCAUAGAAUUUAGAUA the “pre-steady-state target cleavage rate” value was 0.0558 ± 0.014. With UCCUGGUAGAGCUUGCAUAGUAUUUACUUA the “pre-steady-state target cleavage rate” value was 0.0436 ± 0.012. For UCCUGGAUCAGCUUGCAAUGUAUUUUCAAA, the “pre-steady-state target cleavage rate” value was 0.00576 ± 0.0035. In the case of UCCUGGUACAGCUUGCAUAGUAUUAUCAAA, the “pre-steady-state target cleavage rate” value is reported as 0.0127 ± 0.0058. UCCUGGAACACGAUGCAUAGUAUUUUCAAA was tested, and the “pre-steady-state target cleavage rate” value was 0.0494 ± 0.017. For UCCUGCUACAGCAAGCAUAGUAUUUAGAAA, the “pre-steady-state target cleavage rate” value was 0.217 ± 0.052. In the case of UCCUGGAACAGCUUGGUAAGUAUUUAGAAA, the “pre-steady-state target cleavage rate” value is reported as 0.0429 ± 0.015. In the case of UCCUGGUAGUGCUUGCAUAGUAUUUUCAAA, the “pre-steady-state target cleavage rate” value is reported as 0.00481 ± 0.0037. For UCCUCCUACAGCUUGCAUUGUAUUUAGAAA, the “pre-steady-state target cleavage rate” value was 0.0778 ± 0.019. UCCUGGAUGUCGAAGCAUAGUAUUUCGUUA was tested, and the “pre-steady-state target cleavage rate” value was 0.00855 ± 0.0046. For UCCUGCUACAGCUUGCAUACUAUUUUCAAA, the “pre-steady-state target cleavage rate” value was 0.0295 ± 0.01. UCCUGGAUCAGCUUGCAUACUAUAUAGUUA was tested, and the “pre-steady-state target cleavage rate” value was 0.018 ± 0.0043. In the case of UCCUGCUACAGCUUGGAUAGUAUUUACUUA, the “pre-steady-state target cleavage rate” value is reported as 0.00864 ± 0.0043.

Same assay, conditions: auxiliary factor: none (no GTSF1)
In the case of UCCUGGAUGUCGAAGCAUACAUUUUAGUUA, the “pre-steady-state target cleavage rate” value is reported as less than 0.0001. UCCUGGAUGUCGAACGAUAGUAUUUAUGUUA was tested, and the “pre-steady-state target cleavage rate” value was less than 0.0001. For UCCUGGAUGUCGAACGUAUCUUAUUAGUUA, the “pre-steady-state target cleavage rate” value was less than 0.0001. In the case of UCCUGCUACAGCUUGCAUAGAUAUUAGAAA, the “pre-steady-state target cleavage rate” value is reported as less than 0.0001. In the case of UCCUGGAUGUCGAACGUAUGUAUUUCGUUA, the “pre-steady-state target cleavage rate” value is reported as less than 0.0001. For UCCUGGAUGUCGUUCCAUAGUAUUUAGAUA, the “pre-steady-state target cleavage rate” value was less than 0.0001. With UCCUGGAUGUCGAACGUUACUAUUAAGUUA the “pre-steady-state target cleavage rate” value was less than 0.0001.
